Reference: paper PMC4552634, “A New Set of Chemical Starting Points with Plasmodium falciparum Transmission-Blocking Potential for Antimalarial Drug Discovery” (PLoS ONE, 2015)
Where two headings read alike, the source gives them in different places. In all, about 13,000 compounds went through this assay and about 3,200 (25%) showed an effect of 50% or more. This is one part of the list.

Tested on: P. falciparum stage V gametocytes
Design: BacTiter-Glo ATP luminescence viability of purified stage V gametocytes in 384-well plates, per cent inhibition versus DMSO
Conditions: 48 h, 5 µM, inhibitor

Row | Structure (SMILES) | % Inhibition [%] | % Inhibition (% Inhibition) [%]
1 | Cc1cccc2[nH]c(-c3ccc(-c4ccc(NC(=O)Nc5ccc(Cl)c(Cl)c5)cc4)cc3)nc12 [TCMDC-133281] | -29.93 | 
2 | Cc1ccc(-c2cc3nc4c(c(NCCCn5ccnc5)n3n2)CCC4)cc1 [TCMDC-124390] | 12.49 | 
3 | CCNC[C@@H](O)[C@H](Cc1ccccc1)NC(=O)c1cc2c3c(c1)c(CC)cn3CCS(=O)(=O)N2C [TCMDC-135800] | 27.6 | 
4 | CC1CC(NCCCNc2cc(=O)c3ccccc3[nH]2)c2cc(Cl)c(Cl)c(Cl)c21 (stereo not drawn) [TCMDC-139479] | 22.71 | 
5 | COc1ccc2c(NN=Cc3ccc(F)cc3)cc(C)nc2c1 [TCMDC-142086] | 107.2 | 
6 | COc1cc(Cc2cnc(N)nc2N)ccc1OCC(=O)Nc1ccc(C)cc1 [TCMDC-138679] | 5.317 | 
7 | OC(Cn1ccnc1)(c1ccc(Cl)cc1Cl)C1CCCCC1 (stereo not drawn) [TCMDC-132084] | -1.887 | 
8 | O=C(Nc1ccc2nc3n(c(=O)c2c1)CCCCC3)C(=O)N1CCC(Cc2ccccc2)CC1 [TCMDC-125294] | -23.73 | 
9 | Cc1[nH]c2ccc(-c3ccc(N(C)C)cc3)cc2c(=O)c1Cl [TCMDC-136188] | 61.07 | 
10 | COc1ccc(-c2ccccc2)cc1NC(=S)NC1CCC(CN2CCC(c3c[nH]c4ccccc34)CC2)CC1 (stereo not shown) [TCMDC-140182] |  | 85.27
11 | CC(=O)Nc1ccc(S(=O)(=O)N2CCN(c3nc(NC4CCCC4)c4ccccc4n3)CC2)cc1 [TCMDC-123869] | 2.309 | 
12 | CCOC(=O)c1[nH]c2ccc(F)cc2c1NC(=O)CN1CCN(c2cccc(C(F)(F)F)c2)CC1 [TCMDC-124048] | -41.18 | 
13 | CCNc1cc(C(=O)N[C@@H](Cc2ccccc2)[C@H](O)CN[C@H](C)c2ccccc2)cc(N2CCCC2=O)c1 [TCMDC-138822] | 64.41 | 
14 | Cc1cccc2[nH]c(-c3ccc(-c4cccc(CN5CCN(CCO)CC5)c4)cc3)nc12 [TCMDC-133029] | -7.664 | 
15 | CCOc1cc(C(=O)NCCN(C(C)C)C(C)C)ccc1-c1nc2ccc(Cl)cc2[nH]1 [TCMDC-140910] | 18.37 | 
16 | Cc1cc(CN2CCC(N3CC(c4ccccc4)(c4ccccc4)OCC3=O)C2)ccc1O (stereo not drawn) [TCMDC-136340] | -6.883 | 
17 | O=c1cc(NCC2(CNCc3cn(Cc4ccccc4)c4ccccc34)CCCCC2)[nH]c2ccccc12 [TCMDC-140540] | -59.9 | 
18 | CCn1c(-c2nonc2N)nc2c(-c3cccc(NC(=O)Nc4cccc(C#N)c4)c3)ncc(OCCCN)c21 [TCMDC-136195] | 98.06 | 
19 | CCOc1ccccc1CNc1nccc(NCc2ccc(Cl)cc2Cl)n1 [TCMDC-135115] | 39.1 | 
20 | CC[C@H]1CN2CC[C@@H]1C[C@H]2[C@H](O)c1cc(-c2ccccc2)nc2ccc(O)cc12 [TCMDC-141380] | 89.63 | 
21 | COc1c(C2CCN(CCCCNC(=O)c3ccc(-c4ccc(Cl)cc4)c(O)c3)CC2)ccc2c1CCCC2 [TCMDC-134282] | 111.5 | 
22 | CCCCCCC(C)c1cc(OCCN(CC)CC)c2c(c1)OC(C)(C)C=C2c1ccncc1 (stereo not shown) [TCMDC-131641] | 78.51 | 
23 | Cc1nc2nc(N)nc(N)c2c(C)c1Cc1ccccc1 [TCMDC-137670] | -13.55 | 

Row | Structure (SMILES) | % Inhibition [%] | % Inhibition (% Inhibition) [%]
24 | COC(=O)CCCCOc1cc(Cc2cnc(N)nc2N)cc(OC)c1OC [TCMDC-138041] | 1.908 | 
25 | CC1CN(c2cnn(Cc3ccc(NC(=O)Nc4ccc(F)cc4[N+](=O)[O-])cc3)c(=O)c2Cl)CC(C)N1 (stereo not drawn) [TCMDC-141939] | 5.517 | 
26 | Cc1[nH]c(-c2ccc(F)cc2)cc1C(=O)NC1CCN(Cc2ccccc2)CC1 [TCMDC-124396] | 76.63 | 
27 | Cc1cc(Nc2ccc(OCc3ccccc3Cl)cc2)c2cc(Cl)ccc2n1 [TCMDC-123799] | -30.43 | 
28 | O=C(NC(=S)NCc1ccncc1)c1ccccc1 [TCMDC-123842] | -6.445 | 
29 | CCC(CC)OC(=O)C(C)c1cccc(C(=O)c2ccccc2)c1 (stereo not shown) [TCMDC-138666] | -7.418 | 
30 | Cc1cc(C)c2cc(CNCCCNc3nc4ccccc4[nH]3)[nH]c2c1 [TCMDC-140069] | 42.15 | 
31 | CN(C)CCNc1ncnc2c1[nH]c1ccc(Br)cc12 [TCMDC-124584] | 3.603 | 
32 | CCCCc1cc(NCc2ccncc2)nc(Nc2ccc(C)cc2)n1 [TCMDC-134000] | -5.693 | 
33 | COc1ccc(NC(=O)N2CCCN(CCCCCNC(=O)/C=C/c3ccc(Cl)cc3)CC2)cc1Cl [TCMDC-136103] | -49.97 | 
34 | O=C(NC1CCN(Cc2ccccc2)CC1)c1ccc2c(=O)n(Cc3ccc(Cl)cc3)c(=S)[nH]c2c1 [TCMDC-125694] | 0.6987 | 
35 | Cn1cnc2c(Nc3ccncc3)nc(-c3ccc(OC(F)(F)F)cc3)nc21 [TCMDC-141276] | -18.84 | 
36 | O=S(=O)(NCCN1CCCC1)c1ccc(-c2cccc(CNCc3ccsc3)c2)s1 [TCMDC-132274] | 102.4 | 
37 | COc1ccc(CNCc2ccccc2)cc1-c1ccc(S(=O)(=O)NCCN2CCCC2)cc1 [TCMDC-132247] | 102 | 
38 | NC1=NC(c2ccccc2)(c2ccccc2)C(=O)N1CCCCc1ccccc1 [TCMDC-136488] | 3.475 | 
39 | O=C(NC1CCN(CC2(c3ccccc3F)CCCC2)CC1)c1ccn[nH]1 [TCMDC-124837] | 65.27 | 
40 | Clc1ncccc1-c1nc(NCCC(c2ccccc2)c2ccccc2)no1 [TCMDC-134181] | 13.92 | 
41 | Cc1cc(NC(=O)CCCN2CCN(c3cccc(Cl)c3Cl)CC2)ccc1N1CCN(C(C)C)CC1 [TCMDC-136696] | -18.49 | 
42 | CCOC(=O)NCCSC(C)(C)[C@H](NC(=O)[C@H](Cc1cc2ccccc2s1)[C@H](CC)N(O)C=O)C(=O)Nc1nccs1 [TCMDC-137792] | 7.703 | 
43 | O=C(Nc1cccc(N2CCC(NCc3cnn(-c4cccc(F)c4)c3)CC2)c1)c1ccncc1 [TCMDC-124666] | 1.522 | 
44 | CC(=O)Nc1ncc(C(=O)Nc2cccc(-c3ccc(-c4nc5ccc(F)cc5[nH]4)cc3)c2)s1 [TCMDC-136916] | -12.2 | 
45 | CN1CCN(c2cc(NC(=O)Nc3ccc(-c4ccncc4)c(Cl)c3)ccc2Br)CC1 [TCMDC-139221] | 36.17 | 
46 | Cn1cc(CCNc2ccnc(NCCc3coc4ccccc34)n2)c2ccccc21 [TCMDC-135121] | 46.44 | 

Row | Structure (SMILES) | % Inhibition [%] | % Inhibition (% Inhibition) [%]
47 | COc1ccc(-n2nc(C)cc2C(=O)NCc2ccc(-c3c(C)noc3C)cc2)cc1 [TCMDC-133779] | 19.66 | 
48 | Fc1ccc(CNc2ncc(-c3ccsc3)c(-c3nccs3)n2)cc1 [TCMDC-125372] | 57.46 | 
49 | COc1ccc2ccc(OC)c(CNCCCCCCNCc3c(OC)ccc4ccc(OC)cc34)c2c1 [TCMDC-137796] | 140.1 | 
50 | CCOC(=O)c1[nH]c(-c2cccc(F)c2)nc1N [TCMDC-131794] | -46.62 | 
51 | COc1ccc(-c2ccccc2)cc1NC(=S)NC1CCC(CN2CCC(c3c[nH]c4ccccc34)CC2)CC1 (stereo not shown) [TCMDC-140200] |  | 105.5
52 | C=Cc1sc(CNCCCNc2cc(=O)c3ccccc3[nH]2)c(C)c1Br [TCMDC-141064] | -9.308 | 
53 | Nc1nc(N)c2c(Oc3ccc(Cl)c(Cl)c3)cccc2n1 [TCMDC-137740] | -61.22 | 
54 | CC(C)[C@H](NC(=O)c1c(CN2CCC(N3CCCCC3)CC2)c(-c2ccccc2)nc2cc(O)ccc12)c1ccccc1 [TCMDC-140676] | 20.63 | 
55 | CCNc1cc(C)nc(Nc2ccc(NC(=O)c3ccco3)cc2)n1 [TCMDC-124982] | -6.858 | 
56 | O=C(Nc1ccc(OC2CCN(Cc3ccsc3)C2)c(Cl)c1)c1ccc2ncccc2c1 (stereo not shown) [TCMDC-133951] | -25.76 | 
57 | Cc1ccc(NC(=O)c2ccc3ncccc3c2)cc1OC1CCN(Cc2ccc(F)cc2)CC1 [TCMDC-133747] | -16.12 | 
58 | C=CCOc1ccc(C2C(C(=O)OC)=C(C)NC3=C2C(=O)c2ccccc23)cc1OC (stereo not drawn) [TCMDC-125383] | -17.47 | 
59 | c1csc(-c2nc(N3CCCC3)ncc2-c2ccsc2)n1 [TCMDC-125373] | 23.84 | 
60 | Fc1ccc(OC2CN(c3nccc(NCc4ccccc4Cl)n3)C2)cc1 [TCMDC-135110] | 91.97 | 
61 | CN(Cc1ccc(NC(=O)NC2CCN(C(=O)/C=C/c3ccc(Cl)c(Cl)c3)CC2)cc1)C1CCOCC1 [TCMDC-140523] | 15.53 | 
62 | CCCC(C)Nc1nc(C)cc(N[C@@H](Cc2ccccc2)C(=O)NCc2ccc(C)cc2)n1 (stereo partly drawn) [TCMDC-134894] | -11.47 | 
63 | Cc1cc(NCCCCCCCCNc2cc(C)nc3ccccc23)c2ccccc2n1 [TCMDC-137746] | 113.6 | 
64 | CN(Cc1ccccc1)C(=O)c1nn(CCCN2CCC(N3CCCC3)CC2)cc1-c1ccc(Cl)c(Cl)c1 [TCMDC-141730] | 45.58 | 
65 | CCN(CC)S(=O)(=O)c1ccc(C(C)NC(=O)c2ccccc2COc2ccccc2)cc1 (stereo not drawn) [TCMDC-125332] | 39.64 | 
66 | CCN(CC)CCN(Cc1ccc(-c2ccc(C(F)(F)F)cc2)cc1)C(=O)Cn1c(CCc2cccc(F)c2F)cc(=O)c2c1CCCC2 [TCMDC-141327] | 62.98 | 
67 | CN1CCN(CCCN(C(=O)Nc2cc(C(F)(F)F)cc(C(F)(F)F)c2)c2ccccc2Cc2ccccc2)CC1 [TCMDC-136454] | -18.83 | 
